Screens deposited in PubChem by National Center for Advancing Translational Sciences (NCATS).
Shown are actives, neighbours in structure and some others; about 3.9% of the full set was active somewhere.
PLK1 PBD inh: blocks phosphopeptide binding to human PLK1 polo-box domain. Plk1 PBD binding of FITC phosphopeptide, fluorescence polarization. Potency, µM, without a hit: max response, negative = inhibition, hits mostly inhibitors. 2.8% of 360,000 active. AID 720504; further: series mostly up to about 57 µM; on the % scale 0 is the no-effect control and ±100 the full control effect; nearly all actives have a fitted effect of over 65% in size
Target sequence (P53350 whole entry, looked up, the tested form may be a part): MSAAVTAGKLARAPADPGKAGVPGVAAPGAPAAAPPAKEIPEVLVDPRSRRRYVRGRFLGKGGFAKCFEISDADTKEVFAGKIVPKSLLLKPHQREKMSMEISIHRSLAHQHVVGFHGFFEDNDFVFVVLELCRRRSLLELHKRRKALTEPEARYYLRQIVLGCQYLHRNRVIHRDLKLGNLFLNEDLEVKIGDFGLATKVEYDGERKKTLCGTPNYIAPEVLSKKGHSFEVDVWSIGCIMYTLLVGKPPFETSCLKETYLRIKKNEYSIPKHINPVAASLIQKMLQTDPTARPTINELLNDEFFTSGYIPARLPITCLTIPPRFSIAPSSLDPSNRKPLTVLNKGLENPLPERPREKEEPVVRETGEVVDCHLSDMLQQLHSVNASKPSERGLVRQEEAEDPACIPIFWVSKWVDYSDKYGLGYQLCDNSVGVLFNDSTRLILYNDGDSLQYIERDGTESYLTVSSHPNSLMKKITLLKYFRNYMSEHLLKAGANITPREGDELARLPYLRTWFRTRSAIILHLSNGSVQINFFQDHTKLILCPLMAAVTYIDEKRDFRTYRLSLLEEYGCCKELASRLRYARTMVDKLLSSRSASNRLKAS
BRCA1 expr act: BRCA1 expression activation; 1.1% of 380,000 active; Potency, µM (doses to about 46.1 µM), inactives show at the top dose activation, most hits filed as activators; AID 624202; MCF7-BRCA1-FFLuc reporter, luminescence, 48 h; response scale: scaled: vehicle 0%, 10 µM genistein 100%; further: nearly all actives have a fitted effect of over 80% in size
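Cells: MCF7-BRCA1-FFLuc, 2000/well. Exposure: 48 h, 37 °C, 5% CO2. Read: luminescence, 15 min post-substrate. Controls: genistein 10 microM (maximal activation), DMSO (neutral).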
VDR inhibitor: inhibitors of human vitamin D receptor. P11473. VDR-SRC2-3 peptide fluorescence polarization, 2 h. Potency, µM, without a hit: max response, negative = inhibition, most hits filed as inhibitors. 0.93% of 400,000 active. AID 504847; further: on the % scale 0 is the no-effect control and ±100 the full control effect
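Inhibition of the VDR/SRC2-3 peptide interaction is quantified by fluorescence polarization. Compounds (23 nl, pintool) incubate with the reagents for 2 hours at ambient room temperature.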
Tb PFK inh: T. brucei PFK enzyme inhibition. 0.17% of 330,000 active. T. brucei PFK, ADP-Glo luminescence. Potency, µM (top dose mostly 57.5 µM), for the others: at the highest dose activity, negative = inhibition, actives largely listed as inhibitors. O15648. AID 485367;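 further: 0% = uninhibited 1x PFK enzyme wells and -100% = no-enzyme wells; nearly all actives have a fitted effect of over 60% in size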
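PFK 1.25 nM, F6P 0.5 mM, ATP 0.1 mM, 0.1 M TEA pH 8.0, 5 mM MgCl2, 0.01% Tween20, 0.1% BSA; 45 min RT. ADP-Glo readout. qHTS titration up to 57 uM; curves fitted, compounds curve-classed.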
The depositor's hits bear a star; ? = inconclusive; . = no result given; ! = not active in a repeat. The call rests on the fitted dose curve; in most records, active means well fitted curve in the direction sought with a large enough effect; inconclusive means small, poorly fitted or top-dose-only effect, or another doubt; inactive means no such curve, though single readings can be large; an effect the other way counts as inactive or inconclusive. Potency means the concentration at half of the fitted maximal effect.

SMILES | PLK1 PBD inh | BRCA1 expr act | VDR inhibitor | Tb PFK inh
Cc1cc(C)n2c(SCC(=O)Nc3ccccc3)nnc2n1 | -15.9% | 8.3% | -11.5% | -2.2%
Cc1ccc2nc(N3C(=O)C(O)=C(C(=O)c4ccco4)C3c3ccc(O)cc3)sc2c1 (stereo not given) | . | . | . | -6.8%
CCN(CC)S(=O)(=O)c1ccc(Cl)nc1 | 1.6% | -10.6% | 4.7% | -4.2%
N#CC(C#N)=C1C=CC=CN1/C(=C\c1ccccc1)C(=O)c1cccs1 | 2.12µM* | -9.9% | ? | 0.8%
CCOC(=O)N1CCN(c2ncc(C(F)(F)F)cc2Cl)CC1 | -16.5% | -20.9% | -5.4% | -6.1%
COc1ccc2c(c1)O[C@@H](c1ccc3c(c1)OCO3)[C@H](OC(=O)Nc1ccc(C)c(Br)c1)C2=O | . | . | -12.8% | .
O=C(Nc1cccc(Cl)c1Cl)c1cc(S(=O)(=O)N2CCCc3ccccc32)ccc1F | . | . | -4.3% | .
Brc1ccc(/C=C2\C=Cc3ccccc32)cc1 | . | -0.8% | . | .
O=[N+]([O-])c1ccc(Cl)cc1C=NNc1ccccn1 | -0.4% | -80.6% | 14.3% | .
CC(NCC(O)COCCC12CC3CC(CC(C3)C1)C2)c1ccccc1 (stereo not given) | 29.9µM* | -102.8% | -6.7% | -0.3%
COCCNc1ncnc2ccc(-c3ccoc3)cc12 | . | . | 39.8µM* | .
COc1ccc(C(C[N+](=O)[O-])c2c(-c3ccccc3)cc3ccccn23)cc1OC (stereo not given) | -28.2% | -15.4% | -10.8% | .
c1coc(-c2nnc(-c3ccco3)nn2)c1 | -11.2% | 90.8% | 89.1µM* | -24.9%
O=C(COC(=O)c1ccccc1F)NC(=O)NC1CCCC1 | -2.0% | 10.2% | -7.9% | -2.9%
COc1ccc(C#CC2=CC(=O)CC(C)(C)C2)cc1 | -26.8% | 58.6% | . | .
Cc1oc(-c2ccc(Cl)cc2)nc1CSc1nc2ncccc2[nH]1 | . | . | 7.3% | .
COc1ccc(-c2cn3cccc(C)c3n2)cc1Br | -4.1% | 3.55µM* | -11.0% | 2.1%
NNc1nc2ccccc2nc1C(F)(F)F | 18.9µM* | 0.0% | -28.3% | -6.0%
Cc1cc(C)c(NC(=O)CSc2ccc(-c3sc(-c4ccccc4)nc3C)nn2)c(C)c1 | . | . | -8.2% | .
CCOC(=O)c1cc(-c2ccccc2)n(CCCC(=O)Nc2cccc(Cl)c2C)c1C | . | . | 9.2% | .
Cc1ccc(-n2cc(CN3CCNC(=O)CC3)c(-c3cccc(C)c3)n2)cc1 | 16.8µM* | -4.6% | ? | -4.9%
COCCNc1ncnc2ccc(-c3ccc(N(C)C)cc3)cc12 | . | . | 39.8µM* | .
COc1ccccc1S(=O)Cc1ccc(C(=O)NCc2ccccc2Cl)o1 (stereo not given) | 26.7µM* | -19.0% | ? | -1.9%
O=[N+]([O-])c1cccnc1N1CCC(c2cc(-c3ccc(Cl)cc3Cl)n[nH]2)CC1 | 10.6µM* | -83.4% | -3.2% | -3.4%
O=C(O)/C=C/c1cccc(B(O)O)c1 | . | -5.9% | -10.0% | .
SMILES | PLK1 PBD inh | BRCA1 expr act | VDR inhibitor | Tb PFK inh
COC(=O)c1ccc(NC(=S)NNC(=O)CC(C)C)cc1 | 26.7µM* | 4.3% | -19.9% | ?
O=C(O)c1ccc2c(=O)n3c(nc2c1)/C(=C/c1ccc(Cl)cc1Cl)CC3 | 26.7µM* | -31.6% | 19.3% | 2.2%
CC(=O)C1=C(O)C(=O)N(c2ccc(S(N)(=O)=O)cc2)C1c1cccc([N+](=O)[O-])c1 (stereo not given) | 26.7µM* | 1.3% | -14.6% | -0.7%
CCOc1ccc2c(c1)c(=O)c(S(=O)(=O)c1ccc(Cl)cc1)cn2Cc1ccccc1C | . | -12.9% | -6.5% | .
Oc1ccc(N=Nc2ccc3c(c2)OCCO3)c2cccnc12 | 26.7µM* | -76.9% | 1.7% | -3.7%
S=c1nc2[nH]c3ccccc3c2n[nH]1 | 3.77µM* | 13.5% | ? | .
Cc1ccc(N2C(=O)CC(SCC(=O)Nc3ccc(S(N)(=O)=O)cc3)C2=O)cc1 (stereo not given) | -11.8% | -0.4% | -5.9% | -6.0%
Cc1cc(C)c(S(=O)(=O)/N=C2\C=CC(=O)C(Cl)=C2)c(C)c1 | 28.2µM* | 11.1% | -24.9% | -22.3%
Cc1ccc(N2NC(=O)/C(=C/c3ccc(-c4ccc(Cl)c(C(=O)O)c4)o3)C2=O)cc1 | ? | 4.9% | ? | ?
Cn1cnnc1SCC(=O)N1c2ccccc2-c2c(ssc2=S)C1(C)C | . | . | . | -2.3%
COc1ccc2c(c1)-c1nc(NC(=O)c3cc(Cl)ccc3OC)sc1CC2 | . | . | 0.4% | .
COc1cc(C(O)c2nc(-c3cccc(NC(C)=O)c3)cs2)ccc1F (stereo not given) | -2.7% | -25.2% | . | .
CCOCC(=O)Nc1nc2ccccc2s1 | -11.9% | 7.94µM* | 23.1% | ?
COc1cc(/C=C2\CCC/C(=C\c3ccc(O)c(OC)c3)C2=O)ccc1O | -9.9% | -108.2% | 25.1µM*! | -4.1%
